Screening data as filed in PubChem BioAssay.
A selection: hits, their analogues and other compounds. The true share with any hit is near 14%.
Sm TGR inh: qHTS Assay for the Inhibitors of Schistosoma Mansoni Peroxiredoxins; Potency, µM (doses to about 114 µM), inactives show at the highest dose activity change, negative = inhibition, hits mostly inhibitors; AID 485364, 2010; purified TGR, DTNB reduction, TNB absorbance 405 nm; Schistosoma mansoni thioredoxin glutathione reductase (TGR), Q962Y6; 360,000 compounds, 3% hits; also: potency is read from the fitted curve at half-maximal effect; nearly all actives have a fitted effect of over 60% in size
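TGR 20 nM + NADPH 100 uM (dispensed conc.), cpd preinc 15 min RT; start with NADPH (500 uM addition) then DTNB (15 mM addition). Kinetic TNB absorbance, 405 nm filter. Four-parameter Hill fit across titration.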
Pf growth 96h: Primary qHTS for delayed death inhibitors of the malarial parasite plastid, 96 hour incubation; AID 504834, 2011; P. falciparum luciferase reporter growth, 96 h; 320,000 compounds, 6.9% hits; Potency, µM (highest dose often 28.7 µM), inactives show at the top dose activity change, negative = inhibition, actives largely listed as inhibitors; also: potency is read from the fitted curve at half-maximal effect
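Luminescence readout: decreased luciferase signal marks inhibited growth of reporter-expressing P. falciparum in infected red cells (2% hematocrit, 0.05% parasitemia final), exposed to compound two generations (96 h, 37 C, 5% CO2).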
FBPA Giardia inh: qHTS Assay for Inhibitors of Fructose-1,6-bisphosphate Aldolase from Giardia Lamblia; purified Giardia FBPA; Potency, µM (highest dose often 59.6 µM), without a hit: at the top dose activity, negative = inhibition, hits mostly inhibitors; 290,000 compounds, 0.71% hits; AID 2451, 2010; also: potency is read from the fitted curve at half-maximal effect; nearly all actives have a fitted effect of over 55% in size
Target sequence (A8B2U2 whole entry, looked up): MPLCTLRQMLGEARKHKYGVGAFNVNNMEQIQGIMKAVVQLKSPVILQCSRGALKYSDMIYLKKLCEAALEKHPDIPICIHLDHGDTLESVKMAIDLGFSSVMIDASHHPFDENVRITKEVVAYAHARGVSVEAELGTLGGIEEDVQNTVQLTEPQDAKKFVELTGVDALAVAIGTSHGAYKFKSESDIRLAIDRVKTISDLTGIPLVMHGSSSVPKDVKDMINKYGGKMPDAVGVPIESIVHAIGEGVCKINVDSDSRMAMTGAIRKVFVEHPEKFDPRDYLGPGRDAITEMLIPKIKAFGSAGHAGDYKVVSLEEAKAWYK
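40 nM FBPA preincubated 10 min at RT with compound (up to 57.5 uM final), then substrate plus GAPDH/TPI/NAD/arsenate coupling and diaphorase/resazurin added. Fluorescence read after 20 min at RT, 525/598 nm.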
HCMV antiviral: qHTS Assay for inhibitors of the human cytomegalovirus (HCMV); HFF cells, HCMV-luciferase reporter, 72 h; hits give low values; activity change, negative = inhibition, % at 57.5 µM; 410,000 compounds, 4.5% hits; in the data active = activity change below about -60%; inconclusive = no clear call, values can overlap the other calls; inactive = above about -39%
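Steps: HFFs plated, 16 h 37C; compounds added; HCMV-luciferase added to MOI 1 PFU/cell; 72 h 37C; OneGlo reagent, 5 min room temperature; luminescence read, normalized to controls.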
Pf growth 48h: Primary qHTS for delayed death inhibitors of the malarial parasite plastid, 48 hour incubation; P. falciparum luciferase growth in erythrocytes, 48 h; Potency, µM (series often up to 28.7 µM), without a hit: top-dose activity change, negative = inhibition, usual class: inhibitors; 310,000 compounds, 5.9% hits; also: potency is read from the fitted curve at half-maximal effect
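Here the parasites carry a stable luciferase gene and grow inside erythrocytes in Albumax-based RPMI medium with compound for one erythrocytic cycle. Activity is scored as loss of luminescent signal.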
Starred values were filed as active, the others as inactive; ? = inconclusive; / = no result shown; [ ] = another dose, or the depositor's remark. Unless noted, calls follow the shape of the dose curve; as a rule, active = well fitted curve in the direction sought with a large enough effect; inconclusive = small, poorly fitted or top-dose-only effect, or another doubt; inactive = no such curve, though single readings can be large; an effect the other way counts as inactive or inconclusive. % is scaled to controls: 0 for no effect and ±100 for the full control effect.

SMILES	Sm TGR inh	Pf growth 96h	FBPA Giardia inh	HCMV antiviral	Pf growth 48h
Cn1c(SCC(=O)N2CCN(S(=O)(=O)c3ccccc3)CC2)nc2ccccc21	0%	?	5%	-1	?
CCCCN(C(=O)CSc1nnc(-c2ccccc2)n1C)c1c(N)n(Cc2ccccc2)c(=O)[nH]c1=O	-9%	?	-1%	21	-17%
CC(=O)c1nn(-c2cccc(Br)c2)cc1C(=O)c1ccc(Br)cc1	0%	?	6%	?	3%
COc1ccc2c(c1)C(=O)N1[C@H]3c4cc(C)ccc4OC[C@@H]3[C@H](c3ccccc3)[C@]1(C)C(=O)N2	-1%	?	/	?	9.3µM*
O=C(Nc1ncccc1O)c1ccc(S(=O)(=O)Nc2ccccc2)cc1	3%	?	/	-12	0.83µM*
COc1cccc(N2C(=O)CN(Cc3ccc(OC)c(OC)c3)C2=S)c1	0%	?	12%	43	1.5µM*
CCOC(=O)C1(CCOc2ccccc2)CCN(Cc2ccc(O)cc2)CC1	0%	0%	-3%	9	13µM*
O=C(Nc1ccc(C2=NCCN2)cc1)c1ccc(Cl)c(C(=O)Nc2ccc(C3=NCCN3)cc2)c1	-22%	0.21µM*	1%	/	2.3µM*
Cc1ccccc1C(=O)NCCCNC(=O)c1ccccc1C	/	/	/	11	/
Cn1c(O)c(N=Nc2ccc(S(=O)(=O)N3CCOCC3)cc2)c(=O)n(C)c1=O	-10%	12%	15%	?	-7%
O=C(N[C@@H]1CCC(=O)N(CC[C@H](Oc2ccccc2)c2ccccc2)CC1)OCc1ccccc1	-11%	10µM*	-2%	-37	0.41µM*
COc1ccc(C2CC(c3ccc(Br)cc3)=NN2C(=O)CCC(=O)O)cc1OC (stereo not drawn)	-20%	97%	5%	-8	-23%
CC(C)(C)c1ccc(C(=O)NCC2CCCN2S(=O)(=O)c2ccccc2)cc1 (stereo not drawn)	-11%	13µM*	/	-36	9.3µM*
COc1ccc(-c2csc(NC(C)c3nc4cc(C(=O)NCCCO)ccc4n3Cc3ccc(C)cc3)n2)cc1 (stereo not drawn)	/	/	/	30	/
O=C(N/N=C/c1c(O)n(-c2ccccc2)c(=O)[nH]c1=O)c1ccncc1	40µM*	45%	0%	16	34%
COc1ccc2oc(C(=O)Nc3nc(C)cs3)c(C)c2c1	1%	63%	/	0	72%
FC(F)(F)c1ccc(NCCc2ccccc2)nc1	0%	-25%	0%	-34	26%
CCOC(=O)c1c(Nc2ccc(OC)cc2)nnc(-c2ccccc2)c1-c1ccccc1	4%	/	/	-20	/
CC1(C)CC(=O)C(N=Nc2ccc(C(F)(F)F)cc2[N+](=O)[O-])=C(O)C1	4µM*	-20%	-23%	-37	?
O=C(COC(=O)CCNS(=O)(=O)c1ccc(Cl)cc1)Nc1ccccc1OC(F)F	1%	22%	/	-15	2%
O=C(COc1ccc(/C=C\[N+](=O)[O-])cc1)N1CCOCC1	22µM*	92%	-23%	24	?
CC(C)CCNc1nc2c(c(=O)[nH]c(=O)n2C)n1CC(O)COC(C)C (stereo not drawn)	-5%	108%	0%	-66*	3%
Cc1ccccc1Nc1c(-c2cccnc2)nc2ccccn12	12%	-22%	7%	?	?
O=C(/C=C/c1cccs1)Nc1nccs1	8%	354%	5%	59	339%
O=C(Cc1ccccc1)NC1CCSc2ccccc21 (stereo not drawn)	-7%	-27%	/	18	1%
SMILES	Sm TGR inh	Pf growth 96h	FBPA Giardia inh	HCMV antiviral	Pf growth 48h
O=C(NCC1CCCO1)c1cc([N+](=O)[O-])ccc1N1CCC(Cc2ccccc2)CC1 (stereo not drawn)	4%	?	/	0	12µM*
Cc1cccc(-n2c(SCC(=O)Nc3ccccc3Cl)nc3n[nH]c(C)c3c2=N)c1	7%	/	/	-62*	/
COc1ccc2nc(C)cc(N3CCOCC3)c2c1	13%	43%	-29%	-7	7%
O=C(NCCCN1CCCC1=O)C1CCC(CNS(=O)(=O)c2ccc(Cl)cc2)CC1 (stereo not drawn)	-5%	12µM*	1%	-7	4%
O=C(NC1CCCc2ccccc21)c1ccc(Br)cc1 (stereo not drawn)	4%	-29%	-7%	-17	11%
Cn1nc(C(F)(F)F)c(C(=O)Nc2ccc(F)cc2F)c1Sc1ccc(Cl)cc1	9%	12µM*	-2%	5	?
